For some assays here: Measured potencies and affinities stand elsewhere. Active and inactive are the calls of the source. Unless noted, how the calls were made is not given here.
Columns and labels:
[1] = antimalarial activity against Dd2 strain (AID 2302;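 active means growth inhibition above 50% at the single 2 µM test dose, taken to imply half-maximal potency below 2 µM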;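 further: 0% = DMSO untreated growth and 100% = chloroquine plus artemisinin killed control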); conditions: P. falciparum Dd2 in RBCs, LDH growth readout, 72 h; at 2 µM; active compounds read high
[2] = HepG2 cytotoxicity, primary screen, cytotoxicity control for P. falciparum antimalarial project, cell-based, ATP luminescence (AID 2303;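 active means inhibition above 50%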;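 further: 0% = DMSO wells and 100% = digitonin-killed cells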); conditions: HepG2 viability, 24-48 h, at 10 µM, active compounds read high
[3] = molecular target: L-lactate dehydrogenase (Plasmodium falciparum (isolate CDC / Honduras)) (UniProt Q27743); assay: PfLDH activity inhibition – cell lysate, 3D7 strain, counter-screen for P. falciparum growth inhibition project (AID 2304);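 further: 0% = vehicle and 100% = reference inhibitor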; conditions: P. falciparum 3D7 crude extract, LDH APAD/NBT absorbance; at 2 µM; active compounds read high
Sequence of L-lactate dehydrogenase (Plasmodium falciparum (isolate CDC / Honduras)) (Q27743 whole entry, looked up): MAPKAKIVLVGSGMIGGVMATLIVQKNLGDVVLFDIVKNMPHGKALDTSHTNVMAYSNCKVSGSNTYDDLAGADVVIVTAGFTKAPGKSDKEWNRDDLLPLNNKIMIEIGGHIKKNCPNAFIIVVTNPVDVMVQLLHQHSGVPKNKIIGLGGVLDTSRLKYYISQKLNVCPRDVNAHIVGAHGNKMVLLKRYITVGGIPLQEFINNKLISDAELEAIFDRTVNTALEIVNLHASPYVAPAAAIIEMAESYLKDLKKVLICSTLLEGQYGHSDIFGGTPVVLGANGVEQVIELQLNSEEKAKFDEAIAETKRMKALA

[4] = inhibition of 3D7 malaria parasite growth – strain 3D7 (AID 2306);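 further: 0% = DMSO wells and 100% = chloroquine plus artemisinin control wells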; conditions: P. falciparum 3D7 erythrocytic growth, LDH absorbance, 72 h; at 2 µM; active compounds read high
[5] = molecular target: Calcium-dependent protein kinase 1 (Plasmodium falciparum (isolate 3D7)) (UniProt P62344); assay: PfCDPK1 kinase inhibitors, biochemical, TCAMS library (AID 1159585; cut-off not given, nearly all actives have IC50 up to about 0.98 µM;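 further: inhibitors leave more ATP so luminescence rises with inhibition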); conditions: recombinant PfCDPK1, Kinase-Glo ATP depletion luminescence
Sequence of Calcium-dependent protein kinase 1 (Plasmodium falciparum (isolate 3D7)) (P62344 whole entry, looked up): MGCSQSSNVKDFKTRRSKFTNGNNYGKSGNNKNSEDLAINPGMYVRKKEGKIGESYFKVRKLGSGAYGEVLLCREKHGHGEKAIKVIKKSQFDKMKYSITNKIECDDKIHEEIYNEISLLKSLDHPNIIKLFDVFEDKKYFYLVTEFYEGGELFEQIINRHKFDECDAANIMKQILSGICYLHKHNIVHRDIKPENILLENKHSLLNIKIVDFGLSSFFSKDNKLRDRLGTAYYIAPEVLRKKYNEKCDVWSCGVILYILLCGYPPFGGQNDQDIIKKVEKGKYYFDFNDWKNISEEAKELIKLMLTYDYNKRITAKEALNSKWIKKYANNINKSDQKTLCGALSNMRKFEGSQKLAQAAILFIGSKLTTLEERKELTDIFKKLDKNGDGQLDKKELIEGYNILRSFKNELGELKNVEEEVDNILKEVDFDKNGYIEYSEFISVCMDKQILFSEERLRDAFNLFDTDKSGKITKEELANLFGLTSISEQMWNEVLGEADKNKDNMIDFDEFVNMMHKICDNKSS

[6] = molecular target: Plasmodium falciparum protein kinase 6 (PK6, PF3D7_1337100) (UniProt Q8IDW1); assay: PfPK6 kinase inhibitors, biochemical, TCAMS library (AID 1159586); conditions: recombinant PfPK6, Kinase-Glo ATP depletion luminescence
Sequence of Plasmodium falciparum protein kinase 6 (PK6, PF3D7_1337100) (Q8IDW1 1-305): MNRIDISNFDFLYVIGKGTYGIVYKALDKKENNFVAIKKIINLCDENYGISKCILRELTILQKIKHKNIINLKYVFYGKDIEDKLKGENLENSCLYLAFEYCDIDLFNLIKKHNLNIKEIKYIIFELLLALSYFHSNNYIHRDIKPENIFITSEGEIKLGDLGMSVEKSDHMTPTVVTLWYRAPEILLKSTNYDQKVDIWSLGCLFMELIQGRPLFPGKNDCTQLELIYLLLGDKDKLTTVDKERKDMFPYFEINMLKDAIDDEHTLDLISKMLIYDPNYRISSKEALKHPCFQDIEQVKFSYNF

[7] = molecular target: Protein kinase 7 (PK7), Plasmodium falciparum 3D7 (PF3D7_0213400) (UniProt Q7YTF7); assay: inhibition of Plasmodium PK7 catalytic activity – biochemical, TCAMS antimalarial set, Kinase-Glo luminescence (AID 1159587); conditions: recombinant PfPK7, Kinase-Glo ATP depletion luminescence
Sequence of Protein kinase 7 (PK7), Plasmodium falciparum 3D7 (PF3D7_0213400) (Q7YTF7 1-343): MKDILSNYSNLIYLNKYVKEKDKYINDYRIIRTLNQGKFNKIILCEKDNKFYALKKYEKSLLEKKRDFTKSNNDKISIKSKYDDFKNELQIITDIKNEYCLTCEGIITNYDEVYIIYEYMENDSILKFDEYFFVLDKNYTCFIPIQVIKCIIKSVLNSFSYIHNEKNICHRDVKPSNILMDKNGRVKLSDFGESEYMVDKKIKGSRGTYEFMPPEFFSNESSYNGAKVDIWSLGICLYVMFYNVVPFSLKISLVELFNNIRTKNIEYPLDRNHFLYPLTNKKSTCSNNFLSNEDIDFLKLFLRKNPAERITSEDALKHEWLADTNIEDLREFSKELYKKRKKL

[8] = molecular target: Calcium-dependent protein kinase 4 (Plasmodium falciparum (isolate 3D7)) (UniProt Q8IBS5); assay: PfCDPK4 kinase inhibitors, biochemical, TCAMS library (AID 1159588; cut-off not given, nearly all actives have IC50 up to about 0.91 µM); conditions: recombinant PfCDPK4, Kinase-Glo ATP depletion luminescence
Sequence of Calcium-dependent protein kinase 4 (Plasmodium falciparum (isolate 3D7)) (Q8IBS5 whole entry, looked up): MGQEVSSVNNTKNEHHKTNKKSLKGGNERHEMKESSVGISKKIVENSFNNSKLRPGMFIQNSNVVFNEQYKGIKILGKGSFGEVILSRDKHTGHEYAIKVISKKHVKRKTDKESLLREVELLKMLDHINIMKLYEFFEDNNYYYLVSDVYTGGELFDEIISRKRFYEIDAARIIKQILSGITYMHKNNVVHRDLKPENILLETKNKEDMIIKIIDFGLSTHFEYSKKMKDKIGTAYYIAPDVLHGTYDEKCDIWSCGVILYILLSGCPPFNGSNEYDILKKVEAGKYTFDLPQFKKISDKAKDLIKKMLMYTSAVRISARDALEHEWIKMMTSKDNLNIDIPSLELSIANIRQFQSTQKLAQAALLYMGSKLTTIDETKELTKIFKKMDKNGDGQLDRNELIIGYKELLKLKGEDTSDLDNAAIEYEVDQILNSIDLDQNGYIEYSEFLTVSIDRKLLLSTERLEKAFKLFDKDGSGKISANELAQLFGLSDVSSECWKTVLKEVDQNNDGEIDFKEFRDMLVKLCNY

FC(F)(F)c1ccc2nc(-c3ccc(-c4cccc(CN5CCC(CCN6CCCCC6)CC5)c4)cc3)[nH]c2c1
inactive: inhibition [3] -5% | outcome [5] | outcome [6] | outcome [7] | outcome [8]
active: growth inhibition [1] 96% | inhibition [2] 100% | growth inhibition [4] 101%

Cc1cc(C)cc(CC(=O)N2CCC(n3c(C)nc4ccc(C)cc43)CC2)c1
active: growth inhibition [1] 100% | inhibition [2] 52% | growth inhibition [4] 100%
inactive: inhibition [3] 6% | outcome [5] | outcome [6] | outcome [7] | outcome [8]

CCOC(=O)C1=C(C)NC2=C(C(=O)CC(C)(C)C2)C1c1ccc(Cl)cc1 (stereo not given)
inactive: inhibition [2] 4% | inhibition [3] 1% | outcome [5] | outcome [6] | outcome [7] | outcome [8]
active: growth inhibition [1] 84% | growth inhibition [4] 96%

CCCN(Cc1nnc(-c2cccs2)o1)C(=O)CSc1nnnn1-c1ccc(C)c(C)c1
inactive: inhibition [2] -7% | inhibition [3] 0% | outcome [5] | outcome [6] | outcome [7] | outcome [8]
active: growth inhibition [1] 80% | growth inhibition [4] 96%

CN(C)Cc1ccc(-c2cccc(Nc3nccc(NCC(O)c4ccccc4)n3)c2)cc1 (stereo not given)
inactive: inhibition [3] -1% | outcome [5] | outcome [6] | outcome [7] | outcome [8]
active: growth inhibition [1] 100% | inhibition [2] 74% | growth inhibition [4] 102%

OCc1ccc(-c2cncc(Nc3ccc(F)c(Cl)c3)c2)cc1
active: growth inhibition [1] 99% | growth inhibition [4] 92%
inactive: inhibition [2] 2% | inhibition [3] -2% | outcome [5] | outcome [6] | outcome [7] | outcome [8]

Oc1cccc(-c2nc(-c3ccccc3)c(-c3ccc(Oc4ccc(-c5[nH]c(-c6cccc(O)c6)nc5-c5ccccc5)cc4)cc3)[nH]2)c1
active: growth inhibition [1] 96% | growth inhibition [4] 91%
inactive: inhibition [2] 6% | inhibition [3] 0% | outcome [5] | outcome [6] | outcome [7] | outcome [8]

Cc1ccc(CN2CCN(CC(O)COc3ccc4c(c3)CCC4)CC2)cc1 (stereo not given)
active: growth inhibition [4] 95%
inactive: growth inhibition [1] -4% | inhibition [2] -15% | inhibition [3] -3% | outcome [5] | outcome [6] | outcome [7] | outcome [8]

COc1ccc(NC(=O)Nc2cccc(-c3ccc(-c4nc5c(C)cccc5[nH]4)s3)c2)cc1
active: growth inhibition [4] 101%
inactive: growth inhibition [1] 32% | inhibition [2] 23% | inhibition [3] 8% | outcome [5] | outcome [6] | outcome [7] | outcome [8]

O=C(NCCCc1ccccc1)c1csc(C2CCCN(C(=O)c3ccc(O)c(-c4cccc5ccccc45)c3)C2)n1 (stereo not given)
active: growth inhibition [1] 98% | growth inhibition [4] 97%
inactive: inhibition [2] 3% | inhibition [3] -1% | outcome [5] | outcome [6] | outcome [7] | outcome [8]

O=S(=O)(Nc1cc2c(cc1O)CCN(C1CCC1)CC2)c1ccc(-c2ccc(F)cc2)cc1
active: growth inhibition [1] 99% | growth inhibition [4] 101%
inactive: inhibition [2] 16% | inhibition [3] -1% | outcome [5] | outcome [6] | outcome [7] | outcome [8]

CC[C@H](NC(=O)c1c(CN2CCC(N3CCCCC3)CC2)c(-c2ccccc2)nc2cc(O)ccc12)c1ccccc1
inactive: growth inhibition [1] 13% | inhibition [2] 15% | inhibition [3] 2% | outcome [5] | outcome [6] | outcome [7] | outcome [8]
active: growth inhibition [4] 94%

COc1cc(NC(=O)Nc2ccnc3ccccc23)cc(OC)c1
inactive: growth inhibition [1] 34% | inhibition [2] 11% | inhibition [3] -6% | outcome [5] | outcome [6] | outcome [7] | outcome [8]
active: growth inhibition [4] 98%

Cc1ccccc1NC(=O)C1CSCN1C(=O)OCc1ccccc1 (stereo not given)
inactive: growth inhibition [1] -1% | inhibition [2] 8% | inhibition [3] -1% | outcome [5] | outcome [6] | outcome [7] | outcome [8]
active: growth inhibition [4] 91%

CCCCCCN(CCCCCC)CC(O)c1cc(-c2ccc(Cl)cc2)nc2c(C)cc(C)cc12 (stereo not given)
active: growth inhibition [1] 98% | growth inhibition [4] 98%
inactive: inhibition [2] 27% | inhibition [3] -2% | outcome [5] | outcome [6] | outcome [7] | outcome [8]

O=C(NC1CCN(Cc2ccccc2)CC1)c1cccc(-c2cc3cc(Cl)c(Cl)cc3[nH]2)c1
inactive: inhibition [2] 15% | inhibition [3] -6% | outcome [5] | outcome [6] | outcome [7] | outcome [8]
active: growth inhibition [1] 86% | growth inhibition [4] 100%

CC(C)CN1CCCN(Cc2cccc(NC(=O)c3cc4ccccc4s3)c2)CC1
active: growth inhibition [4] 87%
inactive: growth inhibition [1] 6% | inhibition [2] 5% | inhibition [3] 0% | outcome [5] | outcome [6] | outcome [7] | outcome [8]

COc1ccc2c(NN=Cc3ccccc3F)cc(C)nc2c1
active: growth inhibition [4] 90%
inactive: growth inhibition [1] 12% | inhibition [2] 4% | inhibition [3] 2% | outcome [5] | outcome [6] | outcome [7] | outcome [8]

O=C(c1ccccc1F)N(Cc1ccc(Cl)cc1)c1ccccn1
active: growth inhibition [1] 58% | growth inhibition [4] 84%
inactive: inhibition [2] -3% | inhibition [3] 1% | outcome [5] | outcome [6] | outcome [7] | outcome [8]

O=C(Nc1cccc(-c2nn3ccccc3c2-c2ccnc(Nc3ccccc3)n2)c1)c1cc(F)ccc1F
inactive: inhibition [2] 8% | inhibition [3] 0% | outcome [5] | outcome [6] | outcome [7] | outcome [8]
active: growth inhibition [1] 75% | growth inhibition [4] 98%

N#Cc1ccc2[nH]cc(CN3CCC4(CC3)CN(CCNCc3ccccc3)C(=O)CO4)c2c1
active: growth inhibition [4] 98%
inactive: growth inhibition [1] -2% | inhibition [2] -3% | inhibition [3] 1% | outcome [5] | outcome [6] | outcome [7] | outcome [8]

COc1ccc2ncc(F)c(CCN3[C@@H]4CC[C@H]3CC(NCc3cc5c(cn3)OCS5)C4)c2n1 (stereo not given in full)
active: growth inhibition [4] 95%
inactive: growth inhibition [1] 48% | inhibition [2] 15% | inhibition [3] -2% | outcome [5] | outcome [6] | outcome [7] | outcome [8]

CCc1c(C)nc(-n2nc(C)cc2NC(=O)C(CC)c2ccccc2)[nH]c1=O (stereo not given)
inactive: inhibition [2] 41% | inhibition [3] -1% | outcome [5] | outcome [6] | outcome [7] | outcome [8]
active: growth inhibition [1] 93% | growth inhibition [4] 97%

CC(C)n1ncc2c(C(=O)N3CCCc4ccccc43)cc(-c3ccccc3)nc21
inactive: inhibition [2] 5% | inhibition [3] 2% | outcome [5] | outcome [6] | outcome [7] | outcome [8]
active: growth inhibition [1] 82% | growth inhibition [4] 100%

Cc1ccc2cc(NCCCCCCCCON3C(N)=NC(N)=NC34CCCCC4)ccc2n1
inactive: inhibition [2] 15% | inhibition [3] 3% | outcome [5] | outcome [6] | outcome [7] | outcome [8]
active: growth inhibition [1] 80% | growth inhibition [4] 92%

O=C(NCCCCCN1CCC(c2c[nH]c3ccccc23)CC1)Nc1ccc(Br)cc1
active: growth inhibition [4] 91%
inactive: growth inhibition [1] -4% | inhibition [2] 24% | inhibition [3] 1% | outcome [5] | outcome [6] | outcome [7] | outcome [8]

Cc1cc(C(=O)CN2C(=O)NC(C)(c3cccc4ccccc34)C2=O)c(C)n1Cc1ccco1 (stereo not given)
active: growth inhibition [4] 90%
inactive: growth inhibition [1] 23% | inhibition [2] -2% | inhibition [3] 0% | outcome [5] | outcome [6] | outcome [7] | outcome [8]

CC1CCc2sc(-c3nnc(SC(C)C(=O)NC4CC4)o3)cc2C1 (stereo not given)
inactive: inhibition [2] 5% | inhibition [3] -4% | outcome [5] | outcome [6] | outcome [7] | outcome [8]
active: growth inhibition [1] 69% | growth inhibition [4] 83%

CN(C)CCn1c(N)c(-c2nc3ccccc3s2)c2nc(C#N)c(C#N)nc21
active: growth inhibition [4] 94%
inactive: growth inhibition [1] 40% | inhibition [2] 4% | inhibition [3] -7% | outcome [5] | outcome [6] | outcome [7] | outcome [8]

COc1cc(NCCCNCC2c3ccccc3Oc3ccccc32)nc2ccccc12
active: growth inhibition [1] 66% | inhibition [2] 99% | growth inhibition [4] 99%
inactive: inhibition [3] -9% | outcome [5] | outcome [6] | outcome [7] | outcome [8]

O=C(Nc1ccc(-c2csc(-c3nc4ccccc4[nH]3)c2)cc1)Nc1ccsc1
inactive: growth inhibition [1] 17% | inhibition [3] -1% | outcome [5] | outcome [6] | outcome [7] | outcome [8]
active: inhibition [2] 50% | growth inhibition [4] 101%

O=C(c1cccc(Br)c1)N1CCN(c2ccc([N+](=O)[O-])c(NC3CC3)c2)CC1
active: growth inhibition [1] 100% | growth inhibition [4] 99%
inactive: inhibition [2] 5% | inhibition [3] 3% | outcome [5] | outcome [6] | outcome [7] | outcome [8]

CCCNC(=O)Nc1cc2cc(-c3cccc(CN4CCCCC4)c3)ccc2n2c(C)nnc12
inactive: inhibition [3] 0% | outcome [5] | outcome [6] | outcome [7] | outcome [8]
active: growth inhibition [1] 50% | inhibition [2] 60% | growth inhibition [4] 100%

CN(C)CC(O)C(O)(c1ccccc1)c1ccc(F)cc1 (stereo not given)
active: growth inhibition [4] 93%
inactive: growth inhibition [1] 10% | inhibition [2] -10% | inhibition [3] 4% | outcome [5] | outcome [6] | outcome [7] | outcome [8]

CCc1cccc(NC(=O)/C=C/c2ccc3c(c2)CN(C)CC3)c1
active: growth inhibition [1] 91% | growth inhibition [4] 94%
inactive: inhibition [2] 8% | inhibition [3] -1% | outcome [5] | outcome [6] | outcome [7] | outcome [8]

O=C(Nc1ccc(Cl)c(Cl)c1)N[C@H]1CCN(CCCCCNC(=O)[C@@H]2C[C@H]2c2ccc(Cl)c(Cl)c2)C1
inactive: growth inhibition [1] 8% | inhibition [2] 42% | inhibition [3] 3% | outcome [5] | outcome [6] | outcome [7] | outcome [8]
active: growth inhibition [4] 93%

N#Cc1ccc(-c2ccc(C(=O)NCCCCN3CCC(c4ccc5c(c4OCc4ccncc4)CCCC5)CC3)cc2)cc1
inactive: inhibition [2] 41% | inhibition [3] 1% | outcome [5] | outcome [6] | outcome [7] | outcome [8]
active: growth inhibition [1] 57% | growth inhibition [4] 81%

CC(C)N1CCN(c2ccc(OCCCCN3CCN(c4cccc(Cl)c4Cl)CC3)c(C(F)(F)F)c2)CC1
active: inhibition [2] 64% | growth inhibition [4] 101%
inactive: growth inhibition [1] 28% | inhibition [3] 4% | outcome [5] | outcome [6] | outcome [7] | outcome [8]

CCc1cn2c3c(cc(C(=O)N[C@@H](Cc4ccccc4)[C@H](O)CNCc4ccc(C)cc4)cc13)N(C)S(=O)(=O)CC2
active: growth inhibition [1] 98% | growth inhibition [4] 99%
inactive: inhibition [2] -4% | inhibition [3] 5% | outcome [5] | outcome [6] | outcome [7] | outcome [8]

N#Cc1ccc2c(c1)CN(CCC1CCC(NC(=O)c3cc4cnccc4[nH]3)CC1)CC2 (stereo not given)
active: growth inhibition [4] 97%
inactive: growth inhibition [1] 28% | inhibition [2] 13% | inhibition [3] -2% | outcome [5] | outcome [6] | outcome [7] | outcome [8]

— PubChem BioAssay
